Assay results published in paper PMC7862700, “An all-to-all approach to the identification of sequence-specific readers for epigenetic DNA modifications on cytosine”.

Tests used:
Experiment in all cases: DAPPL (digital affinity profiling via proximity ligation, sequencing); 10 mM Tris-HCl pH 7.5, 50 mM NaCl, 1 mM DTT, 4% glycerol, room temperature, 30 min; GST-TFs on glutathione beads, 16-mer random dsDNA library, 0.1% formaldehyde crosslink after washing; high values mean tight binding
Conditions in all cases: protein: recombinant; tags: N-terminal GST; dsDNA, one strand shown
FLI1 = target: T1, FLI1 (Homo sapiens, UniProt Q01543 1-452)
T1 sequence: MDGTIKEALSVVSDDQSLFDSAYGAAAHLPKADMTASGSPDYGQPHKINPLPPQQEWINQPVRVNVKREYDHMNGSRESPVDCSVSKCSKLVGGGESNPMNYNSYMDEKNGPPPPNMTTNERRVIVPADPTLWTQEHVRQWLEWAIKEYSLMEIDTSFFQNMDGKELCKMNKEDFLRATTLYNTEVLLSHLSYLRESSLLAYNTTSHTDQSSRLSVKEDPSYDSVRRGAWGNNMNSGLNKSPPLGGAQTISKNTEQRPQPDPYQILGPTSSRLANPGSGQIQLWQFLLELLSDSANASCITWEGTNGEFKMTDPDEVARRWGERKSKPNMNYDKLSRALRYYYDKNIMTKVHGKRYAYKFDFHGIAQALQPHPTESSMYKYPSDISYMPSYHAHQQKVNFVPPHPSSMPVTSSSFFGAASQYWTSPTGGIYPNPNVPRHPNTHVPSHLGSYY
Method in brief: (§1)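 Pools were built from human transcription factors expressed in yeast as GST fusions, captured on glutathione beads and DNA-barcoded, along with a tag-only sample. Incubation with 200 nmole of a 16-mer random double-stranded DNA library lasted 30 min at room temperature in Tris/NaCl/DTT/glycerol buffer, and was followed by washing, 0.1% formaldehyde crosslinking, proximity ligation, PCR amplification and Illumina NextSeq500 sequencing. Binding signal is the quotient of each hexamer's read frequency for a factor and its frequency for the tag-only sample.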

ELK1 = target: T2, ELK1 (Homo sapiens, UniProt P19419 1-428)
T2 sequence: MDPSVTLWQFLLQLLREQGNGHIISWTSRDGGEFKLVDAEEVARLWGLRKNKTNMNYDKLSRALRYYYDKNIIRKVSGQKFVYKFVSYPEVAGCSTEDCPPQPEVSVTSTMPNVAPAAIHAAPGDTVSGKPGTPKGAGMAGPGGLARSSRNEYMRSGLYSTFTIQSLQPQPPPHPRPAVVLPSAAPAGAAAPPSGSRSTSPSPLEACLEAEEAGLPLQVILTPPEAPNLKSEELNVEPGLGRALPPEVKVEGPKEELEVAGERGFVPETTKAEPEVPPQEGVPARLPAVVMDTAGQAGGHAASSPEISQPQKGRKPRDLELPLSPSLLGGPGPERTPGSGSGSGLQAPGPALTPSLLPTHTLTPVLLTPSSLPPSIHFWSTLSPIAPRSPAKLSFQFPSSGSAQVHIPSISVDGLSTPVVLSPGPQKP
Method in brief: as §1

GABPA = target: T3, GABPA (Homo sapiens, UniProt Q06546 1-454)
T3 sequence: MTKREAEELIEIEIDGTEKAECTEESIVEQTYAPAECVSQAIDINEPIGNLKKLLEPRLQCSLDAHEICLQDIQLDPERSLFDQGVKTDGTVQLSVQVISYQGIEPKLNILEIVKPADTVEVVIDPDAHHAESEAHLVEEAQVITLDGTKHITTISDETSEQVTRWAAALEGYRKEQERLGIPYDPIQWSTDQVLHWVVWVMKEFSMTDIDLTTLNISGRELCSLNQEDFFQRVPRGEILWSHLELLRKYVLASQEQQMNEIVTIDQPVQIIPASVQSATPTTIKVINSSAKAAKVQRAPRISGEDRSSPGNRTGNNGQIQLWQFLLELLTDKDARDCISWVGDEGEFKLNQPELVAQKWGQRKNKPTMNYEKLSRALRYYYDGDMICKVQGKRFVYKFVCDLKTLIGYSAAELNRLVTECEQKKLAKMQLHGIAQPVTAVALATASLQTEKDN
Method in brief: as §1

ERG = target: T4, ERG (Homo sapiens, UniProt P11308 1-479)
T4 sequence: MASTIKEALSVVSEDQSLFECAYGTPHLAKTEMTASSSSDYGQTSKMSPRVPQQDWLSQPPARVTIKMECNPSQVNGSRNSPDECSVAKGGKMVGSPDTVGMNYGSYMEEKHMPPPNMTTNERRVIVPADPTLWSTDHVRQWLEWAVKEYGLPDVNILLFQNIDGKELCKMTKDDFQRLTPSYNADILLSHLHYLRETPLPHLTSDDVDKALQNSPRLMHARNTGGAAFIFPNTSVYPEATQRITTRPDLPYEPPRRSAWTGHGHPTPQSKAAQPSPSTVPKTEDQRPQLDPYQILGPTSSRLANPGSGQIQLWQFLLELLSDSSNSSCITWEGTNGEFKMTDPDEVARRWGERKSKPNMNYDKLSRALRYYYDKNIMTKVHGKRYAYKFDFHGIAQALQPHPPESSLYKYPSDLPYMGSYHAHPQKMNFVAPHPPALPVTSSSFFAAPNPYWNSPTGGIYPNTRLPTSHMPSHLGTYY
Method in brief: as §1

ELF1 = ELF1 (Homo sapiens, UniProt P32519 1-619)
Method in brief: as §1

EHF = target: T5, EHF (Homo sapiens, UniProt Q9NZC4 1-300)
T5 sequence: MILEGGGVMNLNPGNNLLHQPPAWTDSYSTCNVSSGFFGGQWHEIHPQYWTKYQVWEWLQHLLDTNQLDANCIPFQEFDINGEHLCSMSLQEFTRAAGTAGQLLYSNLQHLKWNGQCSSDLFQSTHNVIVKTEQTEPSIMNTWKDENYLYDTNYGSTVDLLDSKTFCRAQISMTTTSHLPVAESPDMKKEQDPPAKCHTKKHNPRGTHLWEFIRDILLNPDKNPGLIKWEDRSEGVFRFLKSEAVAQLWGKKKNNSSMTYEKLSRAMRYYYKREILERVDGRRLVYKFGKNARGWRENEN
Method in brief: as §1

SPI1 = SPI1 (Homo sapiens, UniProt P17947 1-270)
Method in brief: as §1

SPIB = SPIB (Homo sapiens, UniProt Q01892 1-262)
Method in brief: as §1

ELK3 = target: T6, ELK3 (Homo sapiens, UniProt P41970 1-407)
T6 sequence: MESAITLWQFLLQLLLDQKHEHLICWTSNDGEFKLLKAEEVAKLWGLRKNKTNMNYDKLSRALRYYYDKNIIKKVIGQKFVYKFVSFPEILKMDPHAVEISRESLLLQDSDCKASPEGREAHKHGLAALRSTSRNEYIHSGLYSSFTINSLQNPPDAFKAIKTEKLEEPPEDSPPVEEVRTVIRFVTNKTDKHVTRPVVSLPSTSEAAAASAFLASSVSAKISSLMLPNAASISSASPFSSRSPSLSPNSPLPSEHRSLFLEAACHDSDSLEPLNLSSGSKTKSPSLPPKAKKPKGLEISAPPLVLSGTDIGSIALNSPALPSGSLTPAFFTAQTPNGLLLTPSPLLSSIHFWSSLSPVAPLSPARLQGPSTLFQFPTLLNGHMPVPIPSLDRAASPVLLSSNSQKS
Method in brief: as §1

Chain of ELF1 (P32519 whole entry): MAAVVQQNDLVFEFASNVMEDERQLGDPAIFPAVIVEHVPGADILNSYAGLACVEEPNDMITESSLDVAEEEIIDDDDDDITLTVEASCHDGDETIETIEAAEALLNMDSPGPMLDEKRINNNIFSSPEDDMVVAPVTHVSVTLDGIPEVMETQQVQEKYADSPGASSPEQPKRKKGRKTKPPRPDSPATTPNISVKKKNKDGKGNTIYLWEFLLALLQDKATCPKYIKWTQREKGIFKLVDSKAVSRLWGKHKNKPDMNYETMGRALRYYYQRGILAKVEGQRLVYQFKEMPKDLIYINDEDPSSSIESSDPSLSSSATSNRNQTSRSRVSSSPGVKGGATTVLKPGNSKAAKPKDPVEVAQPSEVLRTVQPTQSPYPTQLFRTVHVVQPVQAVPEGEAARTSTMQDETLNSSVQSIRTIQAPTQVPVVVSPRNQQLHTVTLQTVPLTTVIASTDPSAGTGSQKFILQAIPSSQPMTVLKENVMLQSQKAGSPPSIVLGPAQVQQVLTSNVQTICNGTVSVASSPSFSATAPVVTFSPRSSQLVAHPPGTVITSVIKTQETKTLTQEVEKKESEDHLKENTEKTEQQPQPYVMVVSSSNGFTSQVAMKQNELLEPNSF
Chain of SPIB (Q01892 whole entry): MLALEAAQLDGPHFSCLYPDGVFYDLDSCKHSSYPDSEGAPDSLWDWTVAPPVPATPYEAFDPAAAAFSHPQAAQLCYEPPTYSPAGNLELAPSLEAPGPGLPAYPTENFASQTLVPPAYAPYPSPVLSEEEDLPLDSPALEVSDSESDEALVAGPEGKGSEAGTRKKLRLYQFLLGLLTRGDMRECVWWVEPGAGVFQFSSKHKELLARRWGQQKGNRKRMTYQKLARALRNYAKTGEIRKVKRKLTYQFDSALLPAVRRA

Row | Sequence | binding signal (FLI1) | binding signal (ELK1) | binding signal (GABPA) | binding signal (ERG) | binding signal (ELF1) | binding signal (EHF) | binding signal (SPI1) | binding signal (SPIB) | binding signal (ELK3)
1 | CAATGC | 1.21 fold enrichment (6-mer frequency, TF over GST control) | 1.23 fold enrichment (6-mer frequency, TF over GST control) | 1.21 fold enrichment (6-mer frequency, TF over GST control) | 1.12 fold enrichment (6-mer frequency, TF over GST control) | 1.21 fold enrichment (6-mer frequency, TF over GST control) | 1.17 fold enrichment (6-mer frequency, TF over GST control) | 1.12 fold enrichment (6-mer frequency, TF over GST control) | 1.32 fold enrichment (6-mer frequency, TF over GST control) | 1.21 fold enrichment (6-mer frequency, TF over GST control)
2 | CGGATG | 1.53 fold enrichment (6-mer frequency, TF over GST control) | 1.66 fold enrichment (6-mer frequency, TF over GST control) | 1.49 fold enrichment (6-mer frequency, TF over GST control) | 1.92 fold enrichment (6-mer frequency, TF over GST control) | 1.45 fold enrichment (6-mer frequency, TF over GST control) | 1.67 fold enrichment (6-mer frequency, TF over GST control) | 1.52 fold enrichment (6-mer frequency, TF over GST control) | 1.6 fold enrichment (6-mer frequency, TF over GST control) | 1.6 fold enrichment (6-mer frequency, TF over GST control)
3 | CTGAAG | 1.02 fold enrichment (6-mer frequency, TF over GST control) | 1.14 fold enrichment (6-mer frequency, TF over GST control) | 1.11 fold enrichment (6-mer frequency, TF over GST control) | 1.08 fold enrichment (6-mer frequency, TF over GST control) | 1.11 fold enrichment (6-mer frequency, TF over GST control) | 1.02 fold enrichment (6-mer frequency, TF over GST control) | 1.05 fold enrichment (6-mer frequency, TF over GST control) | 1.04 fold enrichment (6-mer frequency, TF over GST control) | 1.01 fold enrichment (6-mer frequency, TF over GST control)
4 | TCAAAT | 1.04 fold enrichment (6-mer frequency, TF over GST control) | 1.05 fold enrichment (6-mer frequency, TF over GST control) | 1.14 fold enrichment (6-mer frequency, TF over GST control) | 1.06 fold enrichment (6-mer frequency, TF over GST control) | 1.15 fold enrichment (6-mer frequency, TF over GST control) | 1.07 fold enrichment (6-mer frequency, TF over GST control) | 1.11 fold enrichment (6-mer frequency, TF over GST control) | 1.05 fold enrichment (6-mer frequency, TF over GST control) | 1.03 fold enrichment (6-mer frequency, TF over GST control)
5 | TTTTGA | 1.13 fold enrichment (6-mer frequency, TF over GST control) | 1.18 fold enrichment (6-mer frequency, TF over GST control) | 1.13 fold enrichment (6-mer frequency, TF over GST control) | 1.11 fold enrichment (6-mer frequency, TF over GST control) | 1.17 fold enrichment (6-mer frequency, TF over GST control) | 1.17 fold enrichment (6-mer frequency, TF over GST control) | 1.13 fold enrichment (6-mer frequency, TF over GST control) | 1.04 fold enrichment (6-mer frequency, TF over GST control) | 1.06 fold enrichment (6-mer frequency, TF over GST control)
6 | CAACTC | 1.37 fold enrichment (6-mer frequency, TF over GST control) | 1.23 fold enrichment (6-mer frequency, TF over GST control) | 1.3 fold enrichment (6-mer frequency, TF over GST control) | 1.28 fold enrichment (6-mer frequency, TF over GST control) | 1.34 fold enrichment (6-mer frequency, TF over GST control) | 1.19 fold enrichment (6-mer frequency, TF over GST control) | 1.31 fold enrichment (6-mer frequency, TF over GST control) | 1.22 fold enrichment (6-mer frequency, TF over GST control) | 1.3 fold enrichment (6-mer frequency, TF over GST control)
7 | CTAAAA | 1.13 fold enrichment (6-mer frequency, TF over GST control) | 1.12 fold enrichment (6-mer frequency, TF over GST control) | 1.18 fold enrichment (6-mer frequency, TF over GST control) | 1.2 fold enrichment (6-mer frequency, TF over GST control) | 1.13 fold enrichment (6-mer frequency, TF over GST control) | 1.1 fold enrichment (6-mer frequency, TF over GST control) | 1.26 fold enrichment (6-mer frequency, TF over GST control) | 1.1 fold enrichment (6-mer frequency, TF over GST control) | 1.13 fold enrichment (6-mer frequency, TF over GST control)
